Composite z-score and z-score data for 36 molecules are collected here from PubChem BioAssay.

Activity calls are given as the source filed them.

Test [1] deals with XIP peptide (Xip251-270) binding. Nature of the test: XIP fragment 251-270 binding compounds – biochemical, small-molecule microarray, fluorescence 635/667 nm, 0.1 µg/mL protein, primary screen (AID 1182). Conditions: fluorescent protein binding, 635 nm, higher = more signal, called active from +8 up or from −8 down.
For test [2], the system named is XIP peptide (Xip251-270). As to the kind of experiment: compounds binding XIP fragment 251-270 – biochemical, small-molecule microarray, fluorescence 635/667 nm, 0.5 µg/mL protein, primary screen (AID 1183). Conditions: fluorescence 635 nm, higher = more signal.
A short description of test [3]: blood-stage malaria parasite viability loss – strain 3D7, DAPI fluorescence, 100 nL, primary screen (AID 1184).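 Further: parasites grown inside human red blood cells in medium with human serum.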 As to conditions: P. falciparum 3D7 growth, 3 d, higher = more signal.
Test [4] has as its target Homeobox protein Hox-A13 (Mus musculus) (UniProt Q62424). As to the kind of experiment: disruptors of Hoxa13 oligonucleotide interaction – biochemical, fluorescence polarization, labeled oligonucleotide, primary screen (AID 1185). Conditions: Hoxa13:DNA binding, 15 min, higher = more signal, called active from +8 up or from −8 down.

Sequence of Homeobox protein Hox-A13 (Mus musculus) (Q62424 whole entry, looked up): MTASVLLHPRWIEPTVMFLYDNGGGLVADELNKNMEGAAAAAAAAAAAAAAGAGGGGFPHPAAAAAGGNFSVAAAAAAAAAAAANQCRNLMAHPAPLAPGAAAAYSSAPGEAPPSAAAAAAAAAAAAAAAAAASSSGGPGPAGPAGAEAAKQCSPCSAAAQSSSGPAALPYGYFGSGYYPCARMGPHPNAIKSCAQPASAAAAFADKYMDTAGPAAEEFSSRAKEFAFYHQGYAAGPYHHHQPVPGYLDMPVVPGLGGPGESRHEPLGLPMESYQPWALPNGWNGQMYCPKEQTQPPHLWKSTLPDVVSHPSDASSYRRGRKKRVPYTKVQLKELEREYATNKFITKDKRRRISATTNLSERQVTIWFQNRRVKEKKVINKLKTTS

As to `COc1ccc(COC(=O)NN=C2C[C@@H](O)[C@@H](O)[C@@H]3[C@@H]4C(=O)N(Cc5ccccc5)C(=O)[C@@H]4CC[C@H]23)cc1`, the composite z-score in test [1] was 0.0712 (inactive); in test [2] it was -0.0564. Further, the z-score was 0.908 in test [3] and -1.81 (inactive) in test [4].
For `O=C1[C@H]2[C@H]3[C@H](O)[C@H](O)CC(=NOC[C@@H](O)COCc4ccco4)[C@H]3CC[C@H]2C(=O)N1c1ccc(F)cc1F`, in that order: -0.774 (inactive), 0.415, -0.644 and 0.794 (inactive).
For `C[C@@H]1CC[C@H]2C(=O)O[C@@H](COc3ccc(C(C)(C)C)cc3)CN2[C@@H]1c1ccc(Br)cc1`, in that order: 0.286 (inactive), 0.0087, 0.093 and 0.347 (inactive).
For `COC(=O)CC=C[C@@H](C)[C@@H](C=NOC(C)CN1CCCc2nc(C)c(C)cc21)OC` (some centres undefined), in that order: 0.327 (inactive), 0.274, 0.004 and -1.24 (inactive).
With `COc1cccc([C@H]2Oc3ccc(OC)cc3C(=NO[C@@H](C)c3cn([C@H](CO)Cc4ccccc4)nn3)[C@@H]2O)c1`, the composite z-score is 0.213 (inactive) in test [1] and 0.502 in test [2]. In addition, the z-score in test [3] is -0.868; in test [4], -6.48 (inactive).
Taken in the same sequence, the figures for `CO[C@H]1COC(=O)[C@@H]2CCCN2C(=O)CC=C[C@@H](C)[C@H](OC)COC(=O)[C@@H](OCc2ccccc2)C=C[C@@H]1C` were 0.0932 (inactive), 0.789, -1.42 and -1.53 (inactive).
Taken in the same sequence, the figures for `CO[C@H]1COC(=O)CC=C[C@H](C)[C@@H](OC)COC(=O)[C@@H](C)NC(=O)CC=C[C@@H]1C` were -0.303 (inactive), 0.54, -0.297 and -1.25 (inactive).
Taken in the same sequence, the figures for `C#CCCCON=C1C[C@@H](O)[C@@H](O)[C@@H]2[C@@H]3C(=O)N(Cc4ccccc4)C(=O)[C@@H]3CC[C@@H]12` were -0.186 (inactive), -0.148, 0.542 and -0.417 (inactive).
For `COc1ccc(C#C[C@@H]2C=C[C@H](OC(C)=O)[C@@H](COC(C)=O)O2)cc1`, the composite z-score in test [1] was 3.11 (inactive); in test [2], 0.443. The z-score in test [3] was 0.714; in test [4] it was -2.53 (inactive).
For `CO[C@H]1COC(=O)CC=C[C@@H](C)[C@H](OC)COC(=O)[C@@H]2CCCN2C(=O)CC=C[C@@H]1C`, in that order: 0.832 (inactive), 0.678, 0.095 and -0.438 (inactive).
`O=C(C=Cc1ccc2c(c1)OCO2)c1ccc(F)cc1`: the composite z-score is -0.158 (inactive) in test [1] and 0.629 in test [2]. The z-score in test [3] is -0.533; in test [4], 0.526 (inactive).
For `CC=CC1=C(CO)C(=O)[C@@H]2O[C@@H]2C1=O`, the composite z-score was 3.73 (inactive) in test [1] and 0.736 in test [2]. Further, the z-score in test [3] is 0.908; in test [4] it was -3.53 (inactive).
Taken in the same sequence, the figures for `COC(=O)CC=C[C@@H](C)[C@@H](C=NO[C@@H]1O[C@H](COC(C)=O)[C@@H](OC(C)=O)[C@H](OC(C)=O)[C@H]1OC(C)=O)NS(=O)(=O)c1ccc(C)cc1` were -0.0076 (inactive), 0.203, -0.0818 and -5.17 (inactive).
For `CO[C@@H]1COC(=O)CC=C[C@@H](C)[C@H](OC)COC(=O)[C@@H](C)COC(=O)CC=C[C@H]1C`, in that order: -0.0671 (inactive), -0.497, 0.301 and 0.372 (inactive).
For `C=CC[C@@H]1C=C[C@H](ON=C(C)CCN2CCc3nc(-c4ccccc4)c(-c4ccccc4)cc3C2)[C@@H](CO)O1`, in that order: 0.957 (inactive), 0.58, -0.0674 and -5.72 (inactive).
As for `CC(CCN1CCCc2nc(C)c(C)cc21)=NO[C@@H](C)c1cc(-c2c(C)cc(C)cc2C)no1`, the composite z-score in test [1] was 0.268 (inactive); in test [2] it was 0.567. Also, the results for the z-score in test [3] and in test [4] were -1.36 and -3.46 (inactive), respectively.
Taken in the same sequence, the figures for `O=C1CCCC=C1C(O)CCOC(c1ccccc1)(c1ccccc1)c1ccccc1` (centres undefined) were -0.0848 (inactive), -0.364, -1.1 and -4.61 (inactive).
For `C#CCCCON=C1[C@H]2CCn3c(=O)n(C)c(=O)n3[C@H]2[C@H](O)[C@@H]2O[C@H]12`, in that order: -0.158 (inactive), 0.442, 0.275 and 0.292 (inactive).
Taken in the same sequence, the figures for `CCOC(=O)NN=C1C[C@@H](O)[C@@H](O)[C@@H]2[C@@H]3C(=O)N([C@@H](C)c4ccccc4)C(=O)[C@@H]3CC[C@H]12` were 0.0004 (inactive), -0.0286, -0.125 and -1.52 (inactive).
For the molecule `C[C@@H](c1ccccc1)N1C(=O)[C@H]2[C@H]3[C@H](O)[C@H](O)CC(=NOCc4ccccc4)[C@H]3CC[C@H]2C1=O`, the composite z-score in test [1] was -0.0218 (inactive); in test [2], 0.548. In addition, the z-score was 0.754 in test [3] and 0.0197 (inactive) in test [4].
For `COc1cccc([C@@H]2Oc3ccc(OC)cc3C(=O)[C@H]2O)c1`, the composite z-score is 0.565 (inactive) in test [1] and 0.65 in test [2]. The z-score is -1.09 in test [3] and -0.169 (inactive) in test [4].
Taken in the same sequence, the figures for `COC(=O)C1=C(C)N(Cc2ccccc2)[C@]23O[C@](C(=O)OC)(C(=O)N2[C@@H]1c1ccccc1)C(C(=O)OC)=C3C(=O)OC` were 1.49 (inactive), 0.435, -1.08 and -3.67 (inactive).
For `CCOC(=O)[C@H](Cc1ccccc1)NC(=O)OC1CC(CCC2CC(CC)=NO2)OC2(CCCC(COC(=O)NCCC(C)C)O2)C1` (some centres undefined), in that order: 0.654 (inactive), 0.527, -1.04 and -5.07 (inactive).
Taken in the same sequence, the figures for `Cc1cc2c(c(=O)o1)[C@@H](O)[C@H]1O[C@H]1C2=O` were -0.483 (inactive), 0.274, -0.807 and -1.3 (inactive).
Take `COC(=O)CC=C[C@@H](C)[C@@H](C=NOC[C@H]1O[C@H](c2ccccc2)C=C[C@@H]1Oc1ccc(OC)cc1)NS(=O)(=O)c1ccc(C)cc1`: the composite z-score in test [1] is -0.0195 (inactive); in test [2] it was -0.827. In addition, the z-score in test [3] was -0.683; in test [4] it was -2.52 (inactive).
Taken in the same sequence, the figures for `CCOC(=O)NN=C1C[C@@H](O)[C@@H](O)[C@@H]2[C@@H]3C(=O)N(c4cccc(Oc5ccccc5)c4)C(=O)[C@@H]3CC[C@H]12` were 0.389 (inactive), 0.0776, 0.275 and 1.22 (inactive).
For `CCOC(=O)C1=NO[C@]2(C=C(Br)C3(OCCCO3)[C@H]3O[C@H]32)C1`, in that order: -0.788 (inactive), 0.857, 0.99 and 0.136 (inactive).
Taken in the same sequence, the figures for `CCCNC(=O)OC[C@H]1O[C@H](CCON=C(C)CCC(=O)OC[C@H]2O[C@H](c3ccccc3)C=C[C@@H]2Oc2ccc(OC)cc2)C=C[C@@H]1Oc1ccc(OC)cc1` were 0.146 (inactive), -0.138, -0.935 and -2.1 (inactive).
Consider `COc1cccc([C@H]2Oc3ccc(OC)cc3C(=NOC[C@@H](C)[C@H](OCc3ccccc3)C(C)C)[C@@H]2O)c1`, for which the composite z-score in test [1] is 0.305 (inactive); in test [2], -0.724. Further, the z-score in test [3] was -0.157; in test [4] it was -0.308 (inactive).
For `O=C1[C@H]2[C@H]3[C@H](O)[C@H](O)CC(=NOC[C@@H](O)COCc4ccco4)[C@H]3CC[C@H]2C(=O)N1C[C@@H]1CCCO1`, the composite z-score was -0.149 (inactive) in test [1] and 0.605 in test [2]. The z-score in test [3] is 0.523; in test [4], -0.514 (inactive).
For `CC(C)=CCCC(C)=CCON=C1C[C@@H](O)[C@@H](O)[C@@H]2[C@@H]3C(=O)N(C4CCCCC4)C(=O)[C@@H]3CC[C@@H]12`, in that order: -0.318 (inactive), 0.426, 0.242 and -2.99 (inactive).
As for `CCOC(=O)[C@H](Cc1ccccc1)NC(=O)CCC1CC(OC(=O)NCc2ccc3c(c2)OCO3)CC2(CCCC(COC(=O)NCCC(C)C)O2)O1` (some centres undefined), the composite z-score in test [1] is 0.644 (inactive); in test [2], 0.18. The values for the z-score in test [3] and in test [4] were -1.2 and -6.91 (inactive), respectively.
For `COc1cccc([C@H]2Oc3ccc(OC)cc3C(=NOC(C)CN3CCCCc4nc(C)c(C)cc43)[C@@H]2O)c1` (some centres undefined), in that order: 1.06 (inactive), 0.195, 0.25 and -4.68 (inactive).
Taken in the same sequence, the figures for `CCOC(=O)[C@H](CC(C)C)NC(=O)CCC1CC(OC(=O)NCCc2ccc(F)cc2)CC2(CCCC(COC(=O)NCCc3ccc(Cl)cc3)O2)O1` (some centres undefined) were 1.08 (inactive), 0.571, -1.9 and -6.52 (inactive).
Taken in the same sequence, the figures for `CC(C)CON=C1C[C@@H](O)[C@@H](O)[C@@H]2[C@@H]3C(=O)N(C[C@@H]4CCCO4)C(=O)[C@@H]3CC[C@@H]12` were -0.0867 (inactive), 0.205, 0.192 and -0.771 (inactive).
With `CC(=O)O[C@H]1C2=CO[C@H](C)[C@H]3[C@H]4C5=C([C@H](O)[C@H]6O[C@H]6C5=O)[C@H](OC4C)[C@@]23C(=O)[C@@H]2O[C@@H]21` (some centres undefined), the composite z-score was 0.533 (inactive) in test [1] and -0.406 in test [2]. Moreover, the z-score is -1.24 in test [3] and -1.02 (inactive) in test [4].
